BAZ2B block: BAZ2B (human) inhibition; Q9UIF8; AlphaScreen BAZ2B-H3K14Ac peptide displacement; Potency, µM (series often up to 114 µM), for the others: top-dose activity change, negative = inhibition, usual class: inhibitors; hit rate 4.4% among 360,000; AID 504333; also: potency is read from the fitted curve at half-maximal effect; % is scaled to controls: 0 for no effect and ±100 for the full control effect; nearly all actives have a fitted effect of over 60% in size
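AlphaScreen displacement of biotin-H3(5-23)K14Ac peptide (50 nM final) from BAZ2B (50 nM final) in PBS pH 7.4, 0.01% Tween-20; complex preformed 30 min RT, then compounds (top 110 uM) 30 min RT, beads 20 min dark.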
JMJD2A Tudor inh: blocks the human JMJD2A Tudor domain | O75164 | AlphaScreen JMJD2A-Tudor / H3K4me3 peptide binding | Potency, µM (top dose mostly 114 µM), for the others: at the top dose activity change, negative = inhibition, hits mostly inhibitors | hit rate 4.4% among 390,000; also: potency is read from the fitted curve at half-maximal effect; % is scaled to controls: 0 for no effect and ±100 for the full control effect; nearly all actives have a fitted effect of over 50% in size
CtBP-E1A blk: CtBP/E1A binding inhibition. AlphaScreen GST-E1A/His-CtBP binding, 1536-well; hits give low values. activity change, % (no concentration beside the values). hit rate 0.49% among 340,000; in the data active = activity change below about -65%; inconclusive = mostly about -30% to -63%; also: % is scaled to controls: 0 for no effect and ±100 for the full control effect
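In 5 uL wells, 23 nL compound meets equimolar GST-E1A and His-CtBP (5X stock 125 nM each) for 2 h, 37 °C. Beads (5X, 50 ug/mL) then 1 h, 37 °C, dark.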
HP1b chromo inh: inhibitors of HP1-beta chromodomain binding to methylated histone tails; AID 540317; P83916; hit rate 0.56% among 390,000; Potency, µM (titrated, usually from 114 µM), for the others: at the top dose activity change, negative = inhibition, actives largely listed as inhibitors; AlphaScreen HP1-beta / biotin-H3K9me3 peptide binding; also: potency is read from the fitted curve at half-maximal effect; nearly all actives have a fitted effect of over 70% in size
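Compound inhibition of the preformed complex between 50 nM HP1-beta and 50 nM biotinylated H3K9me3 peptide was read by AlphaScreen. Buffer was PBS pH 7.4 with 0.01% Tween-20. Incubations ran 30 min at room temperature, with 10 ug/mL donor/acceptor beads.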
G9a inh: blocks human histone lysine methyltransferase G9a | Q96KQ7 | G9a H3K9 monomethylation, AlphaScreen, 2 h | Potency, µM (doses to about 102 µM), for the others: top-dose activity, negative = inhibition, usual class: inhibitors | hit rate 8.8% among 350,000; also: potency is read from the fitted curve at half-maximal effect; % is scaled to controls: 0 for no effect and ±100 for the full control effect; nearly all actives have a fitted effect of over 75% in size
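AlphaScreen read-out: biotin-H3K9 peptide (500 nM) methylation by 20 nM enzyme with 20 uM SAM, 2 h at room temperature after 15 min compound preincubation; anti-monomethyl H3K9 antibody plus donor/acceptor beads, 10 min dark.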
Six1-Eya2 inh: Six1/Eya2 interaction inhibition; Q15475+O00167; AlphaScreen GST-Six1/His-Eya2 binding, biochemical; hits give low values; activity change, % (test concentration not listed); hit rate 0.56% among 360,000; in the data active = activity change below about -65%; inconclusive = mostly about -30% to -63%; also: % is scaled to controls: 0 for no effect and ±100 for the full control effect
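Six1/Eya2 binding was read as AlphaScreen signal after compounds were pinned into GST-Six1 plus His-tagged Eya2 (5X stock 250/500 nM) in pH 8.0 Tris/NaCl/TCEP buffer, beads added, then incubated 1 h, 37 C, dark.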
An asterisk follows results filed as active; [ ] = remark or other dose. Shown are actives, neighbours in structure and some others; about 10% of the full set was active somewhere. Unless noted, calls follow the shape of the dose curve; as a rule, active = well fitted inhibition curve with a large enough effect; inconclusive = small, poorly fitted or top-dose-only effect; inactive = no such curve, though single readings can be large or run the other way.

Screening O=c1c2ccccc2sc2c(CO)ccc(NCCN3CCCCC3)c12 returned JMJD2A Tudor inh 50.1µM*, CtBP-E1A blk inconclusive, HP1b chromo inh inconclusive and Six1-Eya2 inh inconclusive.
`COc1ccccc1-n1c(=O)c2c3c(sc2n(C)c1=O)CN(C(C)=O)CC3` gave BAZ2B block 2.4%, JMJD2A Tudor inh -3.0%, HP1b chromo inh 37.4% and G9a inh -3.5%[59 µM].
`N#CCCN(C(=S)NC(=O)c1ccco1)c1ccccc1F` gave BAZ2B block -24.4%, JMJD2A Tudor inh -33.4%, CtBP-E1A blk 13.1, HP1b chromo inh -19.8%, G9a inh 25.1µM* and Six1-Eya2 inh 6.9.
Screening CCN1/C(=C/c2cc[n+](C)cc2)C=Cc2cc(C)ccc21 returned BAZ2B block inconclusive, JMJD2A Tudor inh inconclusive, CtBP-E1A blk -17.8, HP1b chromo inh inconclusive, G9a inh 2.24µM* and Six1-Eya2 inh -20.4.
For O=C(NC1CCCC1)C(c1ccncc1)N(CC1CCCO1)C(=O)Cn1nnc(-c2cccs2)n1 (centres undefined) the results were BAZ2B block 10.9%, JMJD2A Tudor inh -8.1%, CtBP-E1A blk -9.5, HP1b chromo inh 22.0%, G9a inh 50.1µM* and Six1-Eya2 inh 2.5.
Screening Cc1[nH]n(-c2ccccc2)c(=O)c1/C=N/N(c1ccccc1)c1ccccc1 returned BAZ2B block inconclusive, JMJD2A Tudor inh 39.8µM*, CtBP-E1A blk -20.5, HP1b chromo inh inconclusive, G9a inh 15.7%[0.501 µM] and Six1-Eya2 inh -20.5.
Screening CCOc1cccc(C2C(C(=O)c3cccs3)=C(O)C(=O)N2Cc2cccnc2)c1 (centres undefined) returned BAZ2B block -28.8%, JMJD2A Tudor inh -13.1%, CtBP-E1A blk -7.0, HP1b chromo inh 30.1%, G9a inh 56.2µM* and Six1-Eya2 inh 1.5.
CC(C)c1ccc(S(=O)(=O)NCc2nc3cccnc3n2Cc2ccc(F)cc2)cc1 was read as BAZ2B block -0.8%, JMJD2A Tudor inh 7.1%, HP1b chromo inh 23.0%[57 µM] and G9a inh 6.8%[59 µM].
`CC1CN(C(=O)/C(=C/c2ccco2)NC(=O)c2ccccc2)CC(C)O1` (centres undefined) gave BAZ2B block -2.9%, JMJD2A Tudor inh -10.6%, CtBP-E1A blk 0.0, HP1b chromo inh 0.3%, G9a inh 35.5µM* and Six1-Eya2 inh -8.1.
O=C1Nc2ccccc2-n2nnnc2C1N1CCN(C(=O)c2ccco2)CC1 (centres undefined) was read as CtBP-E1A blk -16.9 and Six1-Eya2 inh 7.6.
Screening CC(OC(=O)c1ccc(Cl)nc1)C(=O)NC(C)(C)C (centres undefined) returned BAZ2B block -1.3%, JMJD2A Tudor inh -5.2%, CtBP-E1A blk 7.0, HP1b chromo inh 19.2%, G9a inh 4.9% and Six1-Eya2 inh 11.2.
Screening CC(=O)Nc1ccc(C=CC=Cc2cccc([N+](=O)[O-])c2)cc1 returned JMJD2A Tudor inh 79.4µM*, CtBP-E1A blk 14.1, HP1b chromo inh inconclusive and Six1-Eya2 inh -11.2.
`CC1CC(C)(C)CC2(C1)NC(=O)N(CC(=O)NC1CCCc3ccccc31)C2=O` (centres undefined) gave BAZ2B block 10.0%, JMJD2A Tudor inh -4.0%, CtBP-E1A blk 21.1, HP1b chromo inh 23.4%, G9a inh 10.9%[59 µM] and Six1-Eya2 inh 15.4.
Cc1ccc(/C=C2/NC(=O)N(Cc3ccccc3)C2=O)o1 was read as BAZ2B block -30.7%, JMJD2A Tudor inh inconclusive, CtBP-E1A blk 4.2, HP1b chromo inh -22.4%, G9a inh inconclusive and Six1-Eya2 inh -4.8.
Screening COc1cccc(NC(=O)CN2CCN(CC(=O)Nc3ccc(F)cc3)CC2)c1 returned BAZ2B block 4.3%, JMJD2A Tudor inh -11.4%, CtBP-E1A blk 6.7, HP1b chromo inh 62.7%, G9a inh 35.5µM* and Six1-Eya2 inh -4.7.
O=C(C1CCN(S(=O)(=O)c2ccc(Cl)cc2)CC1)N1CCC1 was read as BAZ2B block -3.1%, JMJD2A Tudor inh -13.0%, CtBP-E1A blk 1.1, HP1b chromo inh 3.6%, G9a inh 13.0%[0.501 µM] and Six1-Eya2 inh 12.6.
`CCN(CC)C(=O)C1=C(C)N(CCCN2CCCC2=O)C(=O)C(CC(=O)NCCCN(C)C)C1` (centres undefined) gave CtBP-E1A blk 6.4 and Six1-Eya2 inh 4.4.
COc1ccc(-c2cn(-c3ccc(C)cc3)c(S(=O)(=O)CC(=O)Nc3ccc(F)cc3)n2)cc1 was read as BAZ2B block inconclusive, JMJD2A Tudor inh inconclusive, HP1b chromo inh 17.0% and G9a inh inconclusive.
O=C1CCN(C(=O)c2ccc(Cl)cc2)N1 was read as BAZ2B block 56.2µM*, JMJD2A Tudor inh 89.1µM*, CtBP-E1A blk 9.0, HP1b chromo inh 8.5%, G9a inh 12.6µM* and Six1-Eya2 inh 5.2.
For Nc1ncnc2nc(SCC(=O)Nc3ccccc3F)[nH]c12 the results were BAZ2B block 23.7%, JMJD2A Tudor inh -5.6%, CtBP-E1A blk 0.9, HP1b chromo inh 26.6%, G9a inh 8.4%[59 µM] and Six1-Eya2 inh -3.6.
Screening O=C(C1=C(O)C(=O)N(CC2CCCO2)C1c1cccc(Cl)c1)c1ccco1 (centres undefined) returned BAZ2B block -1.1%, JMJD2A Tudor inh -3.5%, CtBP-E1A blk -15.1, HP1b chromo inh 10.5%, G9a inh inconclusive and Six1-Eya2 inh -12.8.
`c1ccc(COc2ncnc3c2ncn3CCCNCC(c2ccccc2)c2ccccc2)cc1` gave CtBP-E1A blk -22.1 and Six1-Eya2 inh -0.6.
Screening Cc1ccc(S(=O)(=O)N(C(=O)c2ccncc2)c2ccc(OC(=O)c3ccncc3)c3ccccc23)cc1 returned BAZ2B block -35.1%, JMJD2A Tudor inh 39.8µM*, CtBP-E1A blk 4.6, HP1b chromo inh -27.5%, G9a inh 8.91µM* and Six1-Eya2 inh -11.0.
For CN(C)c1ncc2nc(-c3cccs3)c(=O)n(C[C@H]3CCCO3)c2n1 the results were G9a inh 6.8%[0.501 µM].
Screening COc1cc(OC)nc(Nc2nc(C(N)c3ccccc3Cl)cs2)n1 (centres undefined) returned CtBP-E1A blk -30.0 and Six1-Eya2 inh -28.9.
Clc1cccc(N2CCN(CCNc3nc4ccccc4n4cnnc34)CC2)c1 was read as BAZ2B block -4.3%, JMJD2A Tudor inh inconclusive, CtBP-E1A blk -27.9, HP1b chromo inh 23.1%, G9a inh 6.3%[59 µM] and Six1-Eya2 inh -17.1.
`CCCCn1c(-c2csc(CC)c2)n[nH]c1=S` gave BAZ2B block -35.6%, JMJD2A Tudor inh 39.8µM*, CtBP-E1A blk 0.3, HP1b chromo inh -18.8%, G9a inh 1.78µM* and Six1-Eya2 inh 1.7.
CC(/C=C1\SC(=S)N(C(C(=O)O)C(C)C)C1=O)=C\c1ccccc1 (centres undefined) was read as BAZ2B block 25.1µM*, JMJD2A Tudor inh inconclusive, CtBP-E1A blk 2.9, HP1b chromo inh 7.6% and Six1-Eya2 inh -1.5.
`COc1ccc(-c2sc(Nc3ccccc3)n[n+]2-c2ccc(F)cc2)cc1Br` gave BAZ2B block -11.6%, JMJD2A Tudor inh inconclusive, CtBP-E1A blk -8.1, HP1b chromo inh 7.4%, G9a inh inconclusive and Six1-Eya2 inh 0.8.
